Assay outcomes (PubChem BioAssay)
Compounds with a hit are over-represented: about 2.6% of the library has one in this group of screens.
Cruzain inh Det: cruzain (T. cruzi) inhibition with detergent | P25779 | purified cruzain, Z-FR-AMC fluorescence, 0.01% Triton | Potency, µM, actives largely listed as inhibitors | 200,000 tested, 0.43% active | AID 1478; further: nearly all actives have a fitted effect of over 40% in size
Target sequence (P25779 123-467 limits assumed): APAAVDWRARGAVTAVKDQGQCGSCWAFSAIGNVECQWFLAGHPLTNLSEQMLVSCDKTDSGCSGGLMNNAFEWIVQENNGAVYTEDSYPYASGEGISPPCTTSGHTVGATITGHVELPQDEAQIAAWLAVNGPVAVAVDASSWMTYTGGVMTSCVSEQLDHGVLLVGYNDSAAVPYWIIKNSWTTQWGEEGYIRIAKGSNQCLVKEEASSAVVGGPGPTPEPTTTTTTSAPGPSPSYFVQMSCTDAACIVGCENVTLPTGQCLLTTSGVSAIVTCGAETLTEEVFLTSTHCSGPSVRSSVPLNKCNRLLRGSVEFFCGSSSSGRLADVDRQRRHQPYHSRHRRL
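Enzyme 1.5 nM, Z-FR-AMC 2 uM, NaOAc 100 mM pH 5.5, DTT 5 mM, Triton X-100 0.01%; 15 min RT compound preincubation; kinetic ex360/em450, 60 s delta.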
Cruzain inh noDet: blocks cruzain activity in detergent-free assay; AID 1476; 200,000 tested, 2.3% active; Potency, µM, hits mostly inhibitors; purified cruzain, Z-FR-AMC fluorescence, no detergent; P25779; further: nearly all actives have a fitted effect of over 40% in size
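Purified cruzain at 1.5 nM, pre-incubated 15 min with compound at room temperature in 100 mM sodium acetate pH 5.5, 5 mM DTT, 0.00005% Triton X-100. Reaction started with 2 uM Z-FR-AMC; AMC fluorescence increase over 60 s gives rate.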
Hits are given with their value; . = inactive; ? = inconclusive. The call rests on the fitted dose curve; in most records, active means well fitted curve in the direction sought with a large enough effect; inconclusive means small, poorly fitted or top-dose-only effect, or another doubt; inactive means no such curve, though single readings can be large; an effect the other way counts as inactive or inconclusive.

SMILES	Cruzain inh Det	Cruzain inh noDet
CC(C)c1ccc(NC(=O)c2ccc(=O)n(Cc3ccccc3)c2)cc1	.	.
O=C(NCc1ccccc1)N1CCc2c(sc3c2CCCC3)C1c1ccccc1 (stereo unspecified)	.	?
Cc1c(NC(=O)c2ccccc2)cccc1[N+](=O)[O-]	.	.
CCOC(=O)c1c(NC(=O)C(C)N2CCN(S(=O)(=O)c3cccs3)CC2)sc2c1CCC(C)C2 (stereo unspecified)	.	7.9µM
COCCn1c(C)cc(O)c(C(c2ccccc2)N2CCN(CCO)CC2)c1=O (stereo unspecified)	.	.
CCc1ccc(NCc2cc3cc4c(cc3n(CC(=O)Nc3ccc(C)cc3)c2=O)OCO4)cc1	.	.
N#C/C(=C\c1ccc(-c2ccc(Br)cc2)o1)C(=O)Nc1ccccc1O	.	.
O=C(O)COc1cccc(-c2ocnc2-c2nc(-c3ccccc3)c(-c3ccccc3)o2)c1	.	7.9µM
COc1cc(/C=C/c2nc(C#N)c(N3CCN(C)CC3)o2)cc(OC)c1OC	.	13µM
COc1ccccc1CNC(=O)CCn1c(=O)c2cccn2c2cccnc21	.	.
Cc1ccc(-n2c(=O)c3c(C)c(C)sc3n(CC(=O)NCc3ccccc3)c2=O)cc1C	.	.
C[N+]1(C)CC(O)[C@H](C(=O)[O-])C1 (stereo partly specified)	.	.
COc1ccc(/C=N\NC(=O)COc2ccc(C(C)(C)C)cc2)cc1Cn1nc(C)cc1C	.	25µM
Cc1ccc2[nH]c3c(NCCN4CCOCC4)ncnc3c2c1	.	20µM
C=CCNc1sc(C(=O)c2ccccc2)c(N)c1-c1nc2ccccc2s1	.	7.9µM
CC1CCN(C(=O)c2cc(-c3ccc(Br)cc3)on2)CC1	.	.
Cc1ccc(N2CC(C(=O)Nc3nnc(C)s3)CC2=O)cc1 (stereo unspecified)	.	.
Cc1ccc(NC(=O)c2cc(C(=O)c3cc(Cl)ccc3O)cn(-c3ccc(C)cc3)c2=O)cc1	.	5µM
O=C(NCCc1ccccc1)/C(=C\c1ccc([N+](=O)[O-])cc1)NC(=O)c1ccc(Br)cc1	.	6.3µM
Cc1cc(Cl)ccc1OC(C)C(=O)Nc1ccc(S(=O)(=O)Nc2cnc3ccccc3n2)cc1 (stereo unspecified)	25µM	?
COC(=O)C(Cc1ccccc1)NC(=O)C(CC(C)C)NC(=O)OC(C)(C)C (stereo unspecified)	16µM	32µM
CCC(=O)N1CCc2cc(Br)cc(S(=O)(=O)CCC(=O)N3CCN(c4ccccc4F)CC3)c21	.	.
CCOc1ccc2nc(NC(=O)Nc3ccccc3)sc2c1	.	?
Cc1ccc(NC(=O)C2CCCN(c3nnc(C)c4c(C)n(-c5ccccc5)nc34)C2)c(Cl)c1 (stereo unspecified)	.	.
Cc1ccccc1NC(=O)COC(=O)/C=C/c1cccc(C(F)(F)F)c1	.	25µM
SMILES	Cruzain inh Det	Cruzain inh noDet
CSc1nsc(/C=C/Nc2ccc(C)cc2)c1C#N	.	3.2µM
O=C(Nc1nc(-c2ccccc2)c(C(=O)c2ccccc2)s1)c1ccc(S(=O)(=O)N2CCCC2)cc1	.	25µM
CC(C)(Oc1ccc(Cl)cc1)C(=O)Nc1nc2ccc(S(C)(=O)=O)cc2s1	.	.
Cc1ccc(N2CCN(C3=NC(=O)C(Cc4ccccc4)S3)CC2)cc1 (stereo unspecified)	28µM	.
CCN(CC)S(=O)(=O)c1ccc2c(c1)nc(CN(C)C(=O)Nc1cccc(Cl)c1)n2C	.	?
CCOC(=O)c1c(C)n(Cc2ccco2)c2c1cc(O)c1ccccc12	.	25µM
CC(C)(C)OC(=O)N1CCC(c2c(C(=O)NC3CCCCC3)cnn2-c2cccc(Cl)c2)CC1	.	.
CC(=O)c1cc(-c2ccc(F)cc2)n(CCC(=O)Nc2nc3ccc(C)cc3s2)c1C	.	.
Cc1ccc2ncc(C(=O)c3ccc(C)c(C)c3)c(S(=O)(=O)c3ccccc3)c2c1	.	.
COC(=O)c1sc2c(c1C)c(=O)n(-c1ccccc1)c(=O)n2CC(=O)Nc1cccc(C)c1	.	.
COc1ccc(NC(=O)CSc2nc(O)cc(=O)n2-c2ccccc2OC)cc1	?	16µM
Cc1cc(=O)n2nc(N3CCC(C(=O)Nc4c(C)cccc4C)CC3)sc2n1	.	.
CCCCCCOC(=O)C(C#N)c1nc2ccccc2nc1N1CCN(C)CC1 (stereo unspecified)	.	.
Cc1ccccc1CN1C(=O)c2ccccc2Sc2ccc(C(=O)NCCc3ccccc3)cc21	.	?
CCN(CC)c1nn2c(=O)c(C(=O)NCc3ccc(N(C)C)cc3)cnc2s1	.	.
CCCCOCCCn1c(-c2ccco2)nc2nc3ccccc3nc21	28µM	?
COc1ccccc1CNC(=O)Cc1c(C)c2c(cc(C)c3c(C)coc32)oc1=O	.	.
CCC(C)(C)C1CCc2c(sc(N)c2C(N)=O)C1 (stereo unspecified)	.	?
CCC1CN(C(=O)N2CCC(C(=O)N3CCN(c4ccccc4)CC3)CC2)c2ccccc2O1 (stereo unspecified)	.	.
CN1C(=O)C2(SCC(=O)N2c2cccc(C(F)(F)F)c2)c2ccccc21 (stereo unspecified)	.	?
O=C(Nc1c(C(=O)N2CCN(c3ccccc3)CC2)oc2ccccc12)c1ccc(Br)o1	.	?
CCN1c2cc(C)ccc2-n2cccc2C12CCN(C(=O)Nc1cc(OC)c(OC)c(OC)c1)CC2	.	?
CCOC(=O)c1ccn(-c2nc(-c3cccc(OC)c3)cc(C(F)(F)F)n2)n1	.	?
CCOc1ccc(-c2nn(-c3ccccc3)cc2/C=C2\SC(=S)N(C3CCS(=O)(=O)C3)C2=O)cc1 (stereo unspecified)	.	7.9µM
CN1CCN(c2ncc3nc(-c4ccccc4)c(=O)n(Cc4ccc(F)cc4)c3n2)CC1	.	?
SMILES	Cruzain inh Det	Cruzain inh noDet
Cc1ccc(Cn2c(=O)n(CCCCC(=O)NCCc3ccc(Cl)cc3)c(=O)c3ccccc32)cc1	.	.
CN1CCN(S(=O)(=O)c2cccc(C(=O)Nc3sc4c(c3C(N)=O)CCCC4)c2)CC1	?	13µM
O=C(CSc1oc(-c2ccccc2)nc1S(=O)(=O)c1ccccc1)c1ccccc1	.	?
COc1ccc(-c2nc(C)c(CCNC(=O)C(=O)Nc3ccccc3F)s2)cc1	.	.
CC(=O)Nc1sc(NC(=O)c2ccccc2)nc1-c1cccs1	.	.
COc1ccc(CC(=O)Nc2cc3oc4ccccc4c3cc2OC)cc1	.	.
O=[N+]([O-])c1ccccc1-c1ccc(/C=N/n2cnnc2)o1	.	.
COc1cccc(-c2nc(N3CCN(Cc4ccccc4)CC3)c3ccccc3n2)c1O	.	.
CCCc1cc(=O)oc2cc(C)c3c(-c4ccccc4)coc3c12	.	?
Cc1cc(C)nc(NS(=O)(=O)c2ccc(NC(=O)COc3ccc(C(C)(C)C)cc3)cc2)n1	.	?
Nc1nc(NC(=O)c2cccc(S(=O)(=O)N3CCCCCC3)c2)nc(-c2ccccc2)n1	.	20µM
COc1ccc(-c2onc(C)c2C)cc1S(=O)(=O)N1CCN(c2cc(C)ccc2C)CC1	.	.
CCOc1ccc(Nc2sc(C(=O)c3cccc(OC)c3)c(N)c2S(=O)(=O)c2ccccc2)cc1	.	13µM
Cc1cc(-c2ccc(N=Nc3ccc4c(S(=O)(=O)O)cc(S(=O)(=O)O)c(N)c4c3O)c(C)c2)ccc1N=Nc1ccc2c(S(=O)(=O)O)cc(S(=O)(=O)O)c(N)c2c1O	28µM	?
CN1CCN(NC(=O)CN2C(=O)/C(=C/c3ccccc3F)SC2=S)CC1	.	.
Cc1ccc(-n2nnc(C(=O)Nc3cc(F)ccc3F)c2C)cc1F	.	.
O=C(CCN1C(=O)/C(=C/C=C/c2ccccc2)SC1=S)Nc1nc2ccccc2s1	.	7.9µM
C/C(=N\N=C(/N)SC1CC(=O)N(c2ccc(Br)cc2)C1=O)c1cccs1 (stereo unspecified)	.	?
